# Measurements as given in ChEMBL document CHEMBL3988442, “University of Dundee, Small-Polar-MMV Screening Library” (2021).
# For some of these results: Results with a measured potency or affinity are listed apart.
# Experiments:
# Parameters in all cases: scale not given: direction of the effect not stated beside the values
# [1] = target: Protein translocase subunit SecA (Escherichia coli (strain K12)) (UniProt P10408); experiment: Assay to Identify E. coli SecA ATPase Inhibitors; type: functional; details: 30 µM
# Sequence of Protein translocase subunit SecA (Escherichia coli (strain K12)) (P10408 whole entry): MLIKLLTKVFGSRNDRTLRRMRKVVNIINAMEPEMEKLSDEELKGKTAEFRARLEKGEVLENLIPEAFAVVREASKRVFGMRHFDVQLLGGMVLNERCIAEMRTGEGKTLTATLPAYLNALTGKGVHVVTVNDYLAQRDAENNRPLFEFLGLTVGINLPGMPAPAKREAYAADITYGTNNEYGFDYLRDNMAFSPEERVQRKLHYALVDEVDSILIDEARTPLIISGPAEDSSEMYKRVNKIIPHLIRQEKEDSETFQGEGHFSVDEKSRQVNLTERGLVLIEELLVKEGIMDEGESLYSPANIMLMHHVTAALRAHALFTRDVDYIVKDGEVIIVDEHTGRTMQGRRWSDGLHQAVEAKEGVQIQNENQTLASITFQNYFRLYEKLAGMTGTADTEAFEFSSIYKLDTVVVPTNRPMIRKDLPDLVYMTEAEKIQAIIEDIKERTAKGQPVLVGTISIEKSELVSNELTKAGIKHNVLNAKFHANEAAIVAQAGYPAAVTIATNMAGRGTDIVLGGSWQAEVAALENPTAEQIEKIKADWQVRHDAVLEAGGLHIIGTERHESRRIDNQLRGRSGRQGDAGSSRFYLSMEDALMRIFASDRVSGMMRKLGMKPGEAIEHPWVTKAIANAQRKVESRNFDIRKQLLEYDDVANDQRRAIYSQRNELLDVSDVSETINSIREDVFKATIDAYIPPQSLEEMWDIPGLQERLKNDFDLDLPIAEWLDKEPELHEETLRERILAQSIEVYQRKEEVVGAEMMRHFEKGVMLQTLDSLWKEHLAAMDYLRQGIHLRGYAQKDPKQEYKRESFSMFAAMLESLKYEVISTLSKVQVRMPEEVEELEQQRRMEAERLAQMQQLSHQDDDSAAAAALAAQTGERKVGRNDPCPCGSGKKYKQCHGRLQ
# [2] = target: T1, Ubiquitin-activating enzyme e1, putative (Leishmania donovani (strain BPK282A1)) (UniProt E9BSI1); experiment: Leishmania donovani Ubiquitin Activating Enzyme (LdE1); type: functional; details: 30 µM
# T1 sequence (whole entry): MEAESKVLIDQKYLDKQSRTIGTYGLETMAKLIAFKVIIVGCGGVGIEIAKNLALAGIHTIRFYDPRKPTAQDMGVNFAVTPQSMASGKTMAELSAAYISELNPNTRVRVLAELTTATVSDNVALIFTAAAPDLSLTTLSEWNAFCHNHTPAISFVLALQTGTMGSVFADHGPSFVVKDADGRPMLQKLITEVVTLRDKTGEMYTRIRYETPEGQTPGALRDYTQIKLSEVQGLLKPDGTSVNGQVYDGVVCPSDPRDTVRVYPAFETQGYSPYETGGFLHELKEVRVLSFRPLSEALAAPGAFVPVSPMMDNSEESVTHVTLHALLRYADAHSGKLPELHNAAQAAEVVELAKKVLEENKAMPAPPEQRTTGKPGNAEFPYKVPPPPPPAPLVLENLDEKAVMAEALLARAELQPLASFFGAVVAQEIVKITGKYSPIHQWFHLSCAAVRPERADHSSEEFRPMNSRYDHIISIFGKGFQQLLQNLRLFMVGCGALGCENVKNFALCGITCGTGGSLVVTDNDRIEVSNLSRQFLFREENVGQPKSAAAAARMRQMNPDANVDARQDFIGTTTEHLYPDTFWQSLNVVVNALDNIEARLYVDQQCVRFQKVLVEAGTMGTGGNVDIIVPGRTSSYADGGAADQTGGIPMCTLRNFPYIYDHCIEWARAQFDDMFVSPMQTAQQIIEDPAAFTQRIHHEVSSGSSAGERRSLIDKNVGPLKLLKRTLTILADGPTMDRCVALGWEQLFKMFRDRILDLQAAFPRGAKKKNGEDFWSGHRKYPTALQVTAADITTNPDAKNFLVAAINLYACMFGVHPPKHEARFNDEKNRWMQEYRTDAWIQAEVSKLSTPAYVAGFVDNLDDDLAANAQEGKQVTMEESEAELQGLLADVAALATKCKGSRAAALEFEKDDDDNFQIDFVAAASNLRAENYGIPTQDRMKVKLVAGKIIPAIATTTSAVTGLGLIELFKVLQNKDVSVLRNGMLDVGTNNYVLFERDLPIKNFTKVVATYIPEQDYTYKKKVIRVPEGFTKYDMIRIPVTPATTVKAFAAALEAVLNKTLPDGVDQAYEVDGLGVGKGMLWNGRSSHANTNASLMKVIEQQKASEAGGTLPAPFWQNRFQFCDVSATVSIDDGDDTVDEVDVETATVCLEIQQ
# [3] = target: Sialic acid-binding Ig-like lectin 9 (Homo sapiens) (UniProt Q9Y336); experiment: Hs-Siglec9 ALPHAscreen SOP 20170721; details: 10 µM
# Sequence of Sialic acid-binding Ig-like lectin 9 (Homo sapiens) (Q9Y336 whole entry): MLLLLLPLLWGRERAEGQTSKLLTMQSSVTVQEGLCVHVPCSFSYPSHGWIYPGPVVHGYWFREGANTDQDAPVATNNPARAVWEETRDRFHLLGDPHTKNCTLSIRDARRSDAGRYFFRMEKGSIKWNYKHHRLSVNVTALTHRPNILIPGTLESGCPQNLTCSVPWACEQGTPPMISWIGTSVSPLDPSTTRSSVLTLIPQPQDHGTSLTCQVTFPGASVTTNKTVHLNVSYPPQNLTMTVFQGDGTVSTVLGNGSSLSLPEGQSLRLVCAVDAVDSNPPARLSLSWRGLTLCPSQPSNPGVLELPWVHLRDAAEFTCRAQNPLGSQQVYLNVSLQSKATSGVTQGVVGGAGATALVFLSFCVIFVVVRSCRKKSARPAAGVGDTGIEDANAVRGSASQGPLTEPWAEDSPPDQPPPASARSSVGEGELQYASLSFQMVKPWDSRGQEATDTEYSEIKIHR
# Trypanosoma cruzi = experiment: Trypanosoma cruzi phosphomannomutase and mannose-1-phosphate guanylyltransferase assay; type: functional; details: 10 µM
# [4] = target: T2, Arginase-2, mitochondrial (Homo sapiens) (UniProt P78540); experiment: in vitro enzyme assay to detect the production of urea directly proportional to the activity of Arginase II; type: functional; details: 33.3 µM; also: in the data most compounds retested in dose-response had high values
# T2 sequence (whole entry): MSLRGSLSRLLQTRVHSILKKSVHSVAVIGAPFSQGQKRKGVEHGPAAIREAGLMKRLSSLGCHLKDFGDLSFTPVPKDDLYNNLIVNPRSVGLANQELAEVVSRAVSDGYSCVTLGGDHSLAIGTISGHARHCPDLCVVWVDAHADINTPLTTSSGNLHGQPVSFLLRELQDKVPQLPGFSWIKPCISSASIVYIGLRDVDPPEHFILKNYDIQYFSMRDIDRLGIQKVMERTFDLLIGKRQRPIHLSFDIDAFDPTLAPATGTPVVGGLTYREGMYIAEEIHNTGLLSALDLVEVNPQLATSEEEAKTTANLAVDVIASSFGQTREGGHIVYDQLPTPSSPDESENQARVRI
# [5] = target: T3, Proteasome subunit beta (Trypanosoma cruzi) (UniProt O96673); experiment: Trypanosoma cruzi proteasome chymotrypsin-like activity (TcProtChymo) assay.; also: in the data most compounds retested in dose-response had high values; type: functional; details: 9.37 µM
# T3 sequence (whole entry): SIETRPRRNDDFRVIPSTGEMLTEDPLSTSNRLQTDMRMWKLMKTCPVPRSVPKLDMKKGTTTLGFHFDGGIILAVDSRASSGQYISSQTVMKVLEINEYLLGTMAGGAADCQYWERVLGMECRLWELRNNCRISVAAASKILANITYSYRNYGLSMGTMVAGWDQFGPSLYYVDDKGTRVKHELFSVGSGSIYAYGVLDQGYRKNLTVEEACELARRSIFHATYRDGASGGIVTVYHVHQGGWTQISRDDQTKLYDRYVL
# Homo sapiens = species on record: Homo sapiens; experiment: To identify inhibition of the IFN signalling (Jak-Stat) pathway via expression of an eGFP reporter gene under the control of an IFN-stimulated response element (ISRE) containing MxA promoter.; type: functional; details: 30 µM
# [6] = target: T4, Tyrosyl-tRNA synthetase, putative (Trypanosoma cruzi (strain CL Brener)) (UniProt Q4DSP6); experiment: Trypanosoma cruzi tyrosyl tRNA synthetase (TcYRS) _High Tyrosine SOP; type: functional; details: 30 µM; also: in the data most compounds retested in dose-response had high values
# T4 sequence (whole entry): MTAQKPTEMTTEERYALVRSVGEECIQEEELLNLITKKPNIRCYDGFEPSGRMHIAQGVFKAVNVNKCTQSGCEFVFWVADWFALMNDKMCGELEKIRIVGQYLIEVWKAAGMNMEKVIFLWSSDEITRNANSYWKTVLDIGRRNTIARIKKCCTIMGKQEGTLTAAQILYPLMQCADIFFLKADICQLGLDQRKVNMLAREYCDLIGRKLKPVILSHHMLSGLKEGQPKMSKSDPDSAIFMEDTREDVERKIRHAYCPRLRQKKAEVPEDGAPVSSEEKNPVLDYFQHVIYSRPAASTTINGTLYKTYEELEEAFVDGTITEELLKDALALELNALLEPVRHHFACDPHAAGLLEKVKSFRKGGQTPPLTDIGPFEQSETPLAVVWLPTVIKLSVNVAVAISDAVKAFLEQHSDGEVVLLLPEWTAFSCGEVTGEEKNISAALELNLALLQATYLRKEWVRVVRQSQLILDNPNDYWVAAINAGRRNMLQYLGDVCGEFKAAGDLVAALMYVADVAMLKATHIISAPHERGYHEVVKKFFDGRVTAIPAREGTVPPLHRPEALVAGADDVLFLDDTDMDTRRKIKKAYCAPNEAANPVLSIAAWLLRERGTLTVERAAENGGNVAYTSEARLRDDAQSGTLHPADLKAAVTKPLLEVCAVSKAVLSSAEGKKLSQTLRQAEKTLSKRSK
# [7] = target: T4, Tyrosyl-tRNA synthetase, putative (Trypanosoma cruzi (strain CL Brener)); experiment: Trypanosoma cruzi tyrosyl tRNA synthetase (TcYRS) SOP; type: functional; details: 30 µM
# [8] = target: Chromo domain-containing protein 1 (Saccharomyces cerevisiae (strain ATCC 204508 / S288c) (Baker's yeast)) (UniProt P32657); experiment: ScCHD-1 Enzyme Inhibition Assay; type: functional; details: 30 µM; also: in the data most compounds retested in dose-response had high values
# Sequence of Chromo domain-containing protein 1 (Saccharomyces cerevisiae (strain ATCC 204508 / S288c) (Baker's yeast)) (P32657 whole entry, the tested form may be a part): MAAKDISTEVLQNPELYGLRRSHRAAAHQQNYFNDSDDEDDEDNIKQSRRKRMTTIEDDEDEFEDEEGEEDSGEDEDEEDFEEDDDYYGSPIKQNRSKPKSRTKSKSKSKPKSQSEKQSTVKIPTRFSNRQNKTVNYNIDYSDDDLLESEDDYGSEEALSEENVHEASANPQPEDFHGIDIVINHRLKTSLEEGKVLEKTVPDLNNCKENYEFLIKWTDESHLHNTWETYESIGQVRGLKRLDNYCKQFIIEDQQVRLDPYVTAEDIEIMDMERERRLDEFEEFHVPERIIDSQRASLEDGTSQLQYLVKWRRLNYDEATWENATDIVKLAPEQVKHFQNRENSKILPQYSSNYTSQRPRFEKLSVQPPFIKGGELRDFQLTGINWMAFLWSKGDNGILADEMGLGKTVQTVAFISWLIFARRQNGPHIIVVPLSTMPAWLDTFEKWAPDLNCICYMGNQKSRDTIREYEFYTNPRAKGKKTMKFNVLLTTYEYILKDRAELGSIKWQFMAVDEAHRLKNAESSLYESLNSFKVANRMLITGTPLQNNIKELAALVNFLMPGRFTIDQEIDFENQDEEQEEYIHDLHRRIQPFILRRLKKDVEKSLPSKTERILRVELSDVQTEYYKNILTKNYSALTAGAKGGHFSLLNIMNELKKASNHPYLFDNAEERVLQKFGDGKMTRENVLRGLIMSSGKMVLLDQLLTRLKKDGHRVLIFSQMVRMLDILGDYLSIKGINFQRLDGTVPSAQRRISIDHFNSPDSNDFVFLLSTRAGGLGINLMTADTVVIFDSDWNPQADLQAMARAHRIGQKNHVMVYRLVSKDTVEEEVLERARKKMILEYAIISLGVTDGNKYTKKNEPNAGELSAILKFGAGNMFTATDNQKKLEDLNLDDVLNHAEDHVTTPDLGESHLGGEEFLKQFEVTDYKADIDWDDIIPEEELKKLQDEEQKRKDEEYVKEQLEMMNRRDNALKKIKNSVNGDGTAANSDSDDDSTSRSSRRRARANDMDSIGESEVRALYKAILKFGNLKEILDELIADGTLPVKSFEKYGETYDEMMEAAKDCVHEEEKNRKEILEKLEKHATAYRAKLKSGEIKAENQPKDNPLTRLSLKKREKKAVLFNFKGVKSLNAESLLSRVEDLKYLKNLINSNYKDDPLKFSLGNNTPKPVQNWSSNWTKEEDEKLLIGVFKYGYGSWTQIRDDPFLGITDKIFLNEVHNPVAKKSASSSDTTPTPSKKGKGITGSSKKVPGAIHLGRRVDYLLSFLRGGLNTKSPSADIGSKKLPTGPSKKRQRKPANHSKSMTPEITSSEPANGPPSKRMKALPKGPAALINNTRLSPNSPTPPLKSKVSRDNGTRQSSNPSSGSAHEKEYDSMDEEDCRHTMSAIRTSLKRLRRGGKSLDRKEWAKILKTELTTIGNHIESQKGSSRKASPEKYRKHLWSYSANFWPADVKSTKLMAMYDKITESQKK
Structure (SMILES),Percent Effect [1] [%],Percent Effect [2] [%],Percent Effect [3] [%],Percent Effect (Trypanosoma cruzi) [%],Percent Effect [4] [%],Percent Effect [5] [%],Percent Effect (Homo sapiens) [%],Percent Effect [6] [%],Percent Effect [7] [%],Percent Effect [8] [%]
CCOC(=O)N1CCN(C(=O)c2sc(-c3ccc(F)cc3)nc2C)CC1,-7.21,5.41,8.85,-1.65,1.05,17.5,1.22,4.79,12.2,-3.55
CCC(O)CN1CCN(C(=O)c2sccc2OC)CC1 (stereo not given),0.313,7.79,10.4,2.24,-3.89,0.526,16.7,3.92,16.5,-3.7
CCc1noc(C(C)N2CCC(N3CCCC3)CC2)n1 (stereo not given),-9.65,16,8.32,5.02,-5.76,7.38,-3.75,5.79,12.8,-10.6
Cc1cccc(CN2C[C@@H]3COC[C@]3(CNC(=O)N3CCCC3)C2)n1,-4.34,-1.3,12.9,-3.02,-4.86,4.68,1.04,3.68,5.13,1.29
c1ccc(Cn2ccnc2CN2CCCC2c2noc(C3CC3)n2)cc1 (stereo not given),2.82,5.33,-7.23,-5.22,1.77,19.1,15.7,7.89,10.3,-12.1
Cc1nc(O)c2nnn(C[C@H]3CCCN3C(=O)C(C)(C)C)c2n1,-2.69,12,5.82,-2.37,-1.33,7.88,12.7,5.29,10,-20.8
O=C1CC2(CCN(S(=O)(=O)c3cccs3)C2)CN1c1ccccc1 (stereo not given),-4.36,9.09,0.409,-2.81,3.65,2.83,8.75,-1.93,-2.5,-2.17
O=C(C1CCCC1)N1CCC2(CC1)COCCN2CC1CC1,-2.73,16.9,-2.04,-1.31,5.02,10,9.54,11.6,15,-9.88
Cc1[nH]nc(CCC(=O)N2CCCC(OCc3cccnc3)C2)c1C (stereo not given),-5.06,10.8,4.22,0.679,-0.35,2.91,27.8,6.92,17.1,-1.03
O=C(N1CCC(Nc2cccnn2)CC1)C1(c2ccc(F)cc2)CC1,-2.8,7.79,9.36,-1.68,-2.25,1.4,10.5,4.9,9.41,-1.2
Cc1ccc(F)cc1S(=O)(=O)NCc1cccnc1N(C)C,2.25,20.8,-2.76,-0.373,-5.53,14.7,26.1,7.84,21.2,-8.95
CCc1sc(-c2nnc(CNCCn3cc(C)cn3)o2)cc1C,-2.72,5.2,8.91,-6.34,4.71,1.93,10.2,4.9,7.06,-8.57
Cc1cc(C(=O)NCC(C)N2CCc3ccccc32)no1 (stereo not given),0.558,2.6,10.1,2.8,-4.3,0.175,23.3,7.84,11.8,-1.74
Cc1ccc(C(=O)N2CCCC3(CCCC(=O)N3C)C2)cc1F (stereo not given),-2.74,19.5,-4.32,-1.5,4.11,14.5,5.96,7.73,10,-9.62
Cc1n[nH]c(C)c1C1COCCN1C(=O)c1ccccc1 (stereo not given),0.213,-2.56,15,-3.47,8.61,3.67,20.7,-1.44,-1.21,-0.727
COCc1c(C(=O)NC2CCCC2)nnn1-c1ccc(C)cc1,106,9.33,-6.27,-2.37,0.443,8.54,14.6,-2.12,7.5,-17.9
COC1CCCN(Cc2nc(Cc3ccccc3F)no2)C1 (stereo not given),-7.36,-5.41,1.17,2.04,1.75,1.71,3.24,5.85,14.6,0.44
CN(C)CCCn1ccnc1C1CCCN(c2cc(N)ncn2)C1 (stereo not given),-10.5,2.7,2.22,-3.59,-2.45,4.97,-11,7.98,4.88,4.53
Cc1cnn(CC2CCCN2C(=O)c2ccc(C(N)=O)cn2)c1 (stereo not given),-5,15.4,2.02,5.92,2.05,9.47,12.1,0.478,13.2,-6.88
COCCc1ncc(CN2CCC(Oc3ccccc3C)CC2)cn1,-2.3,17.3,7.21,1.58,-0.443,12.6,7.38,6.35,20,-22.7
CC(C)N1CCCC2(CCN(C(=O)CCCn3cncn3)C2)C1=O (stereo not given),-5.4,5.41,6.04,7.27,-1.75,15.1,19.6,7.98,12.2,-6.32
Fc1ccc(CN2CCC(c3n[nH]c4ncccc34)CC2)cc1F,-7.07,4,-2.28,-6.11,-0.885,3.94,16.9,-4.23,-5,-26.5
